Results as given in PubChem BioAssay AID2025 (NMMLSC, 2009).
In all, about 330,000 compounds went through this assay and about 980 (0.3%) were called active.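 Rule for the calls: active = percent response vs DMSO below 50%; inconclusive = fewer than 70 events counted for the yeast strain; inactive = the rest.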 Only a selection was taken, and actives are over-represented in it overall.

Assay: compounds altering RPL19A-GFP fluorescence, TOR branch – cell-based, S. cerevisiae, multiplex flow cytometry, MLPCN, primary screen (AID 2025);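 note: median channel GFP fluorescence of the barcoded RPL19A-GFP strain; ratio of sample median GFP to plate DMSO average so 100% = DMSO; lower means less RPL19A-GFP as with rapamycin TOR inhibition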
Conditions: S. cerevisiae RPL19A-GFP strain, 3 h, at 10 µM, active compounds read low

Row | SMILES | percent response vs DMSO
1 | OC1/C(=C/c2ccc(C(F)(F)F)cc2)N2CCC1CC2 (stereo not given) | 97.2% (inactive)
2 | OCC#CC[N+]1(CC#Cc2ccccc2)CCCC1 | 99.6% (inactive)
3 | C/C(CCc1c[nH]c2ccccc12)=N\O | 100% (inactive)
4 | Cc1cccc2c(CCN)c[nH]c12 | 101% (inactive)
5 | NCCc1c[nH]c2ccc(O)cc12 | 32.1% [may fluoresce violet] (active)
